Dicer inh: inhibitors of human Dicer processing of pre-microRNA; Q9UPY3; hit rate 6% among 47,000; cat-ELCCA pre-miR-21 Dicer processing, chemiluminescence; hits give high values; z-score at 25 µM; AID 1347074; in the data active means z-score above about 3, passing the limit was not always enough;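 further: plate controls were vehicle for no effect and no enzyme for full effect; higher signal means more uncleaved substrate so more Dicer inhibition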
Active calls of the source: *. The sample as a whole holds a higher share of hits than the screen did.

SMILES | Dicer inh
CC(C)(C)c1ccc(S(=O)(=O)N(C(=O)c2ccncc2)c2ccc3oc(=O)sc3c2)cc1 | 6.7*
O=c1c(NC2CCCCC2)c(NC2CCCCC2)c1=O | 5.9*
Cc1[nH]c2ccccc2c1C(=O)CSc1nnc(-c2cccs2)n1C | 0.7
Nc1nc(NC(=O)CCCC(=O)O)nn1-c1ccccc1 | 16*
CC(C)(ONC(=O)Nc1ccccc1Cl)C(=O)O | -0.32
COC(=O)C1=C(C)N=c2s/c(=C/c3ccc4c(c3)OCO4)c(=O)n2C1c1ccccc1 (centres undefined) | 0.78
CC(C)(C)C1=NN(c2ccccc2)C(=O)C1 | -5.6
COc1ccc(Cc2nnc(SCCC(=O)O)o2)cc1 | -0.58
Cc1nnc(NC(=O)CSc2nnc3c(n2)[nH]c2ccccc23)s1 | 1.6
OC(CN1CCN(Cc2ccc3c(c2)OCO3)CC1)Oc1ccc(C(F)(F)F)cc1 (centres undefined) | -2.7
OCCCc1nc2cc3ccccc3cc2[nH]1 | 0.64
N#C/C(=C\Nc1ccc2c(c1)OCCO2)S(=O)(=O)c1ccc(C(F)(F)F)cn1 | -0.25
O=C(c1ccco1)c1cn(CC(=O)N2CCc3ccccc32)c2ccccc12 | -0.47
COc1ccc(C2CC(c3ccc(Cl)cc3)Nc3nc(N)nn32)cc1OC (centres undefined) | -1.2
Cc1nc2ccc(Br)cc2c(=O)n1-c1ccccc1N1CCCCC1 | -0.17
N#C/C(=C\Nc1ccc(Cl)cn1)S(=O)(=O)c1ccccc1 | 3.2*
NCCc1nnc(SCc2ccccc2Cl)o1 | 0.34
FC(F)(F)Oc1ccc(NC(=S)N2CCc3c([nH]c4ccccc34)C2C(F)(F)F)cc1 (centres undefined) | 1.1
Cc1ccc(C(=O)c2oc3ccccc3c2N)cc1 | 0.43
COCCOC(=O)C1=C(C)NC2=C(C(=O)CC(c3ccc(Cl)cc3)C2)C1c1ccc(C)cc1 (centres undefined) | 1.3
Cn1ccnc1SCC(=O)N1CCCC1 | 4.5*
COC(=O)Cc1nc(NC(=O)c2nc(-c3ccccc3)oc2C)sc1C | 0.09
C(=N\Nc1nnc2c(n1)[nH]c1ccccc12)/c1ccc2c(c1)OCO2 | -0.7
O=C1c2ccccc2-c2ccc(C(=O)N3CCOCC3)cc21 | 4.1*
CCOC(=O)c1oc2cccc(OC(C)=O)c2c1C | 5.7*
SMILES | Dicer inh
CCOC(=O)C(=CNC1CCCCNC1=O)C(=O)OCC (centres undefined) | -0.8
CCOc1ccccc1C1Nc2ccc(C)cc2-c2cc(C)nn21 (centres undefined) | 4.1*
COC(=O)C1=C(C)Nc2nnnn2C1c1cc(Br)ccc1OC (centres undefined) | -0.18
Cc1ccc2[nH]c3c(N4CCCCC4)ncnc3c2c1 | 2.9
CN1CCN(C2=Nc3cc(Cl)ccc3Nc3ccccc32)CC1 | 20
O=C(O)c1ccc(S(=O)(=O)c2cc(Cl)ccc2Cl)c([N+](=O)[O-])c1 | -1.5
S=C(Nc1ccc(C2CCCCC2)cc1)N1CCSCC1 | -2.2
CNC(=O)NC(=O)Cn1nc2n(c1=O)-c1ccccc1SC2 | 0.34
CCOc1cc(C)c(Cl)cc1S(=O)(=O)n1cnc(C)c1 | -0.76
N#CC(C#N)=NNc1cc(C(F)(F)F)ccc1OCC(F)(F)F | 2.2
CC1=C(C(=O)OCCc2ccccc2)C(c2ccsc2)C2=C(CCCC2=O)N1 (centres undefined) | 3.8*
CCSCCOC(=O)C1=C(C)NC2=C(C(=O)CCC2)C1c1ccccc1OC(C)C (centres undefined) | 1.1
COc1ccc(C2C(C#N)=C3N=C(N)c4ccccc4N3C3=C2C(=O)CCC3)c(OC)c1 (centres undefined) | -0.62
Clc1ccc(-c2cc(NC3CCCCC3)n[nH]2)cc1 | -4.6
N#Cc1c(N2C(=O)C3CC=C(Cl)CC3C2=O)sc2c1CCCC2 (centres undefined) | 1.3
Cc1cc(C)c(CSC(=N)N)c(C)c1CSC(=N)N | -3.6
CC(C)c1cc(C(C)C)c(S(=O)(=O)N2CCCC2)c(C(C)C)c1 | -0.4
CCOC(=O)c1cnn2c1NC(c1ccc(C(C)C)cc1)CC2C(F)(F)F (centres undefined) | 0.02
Cc1c(NS(=O)(=O)c2ccccc2)cc(Cl)c(O)c1C | 2.1
CCOc1ccc(C(=O)Cn2c(C)[n+](C)c3ccccc32)cc1 | -1.2
FC(F)(F)c1cccc(NC(=S)Nc2ccccc2C(F)(F)F)c1 | -0.33
CC(C)NC(=O)NNc1c(Cl)cccc1Cl | -0.42
CCC(=O)N/N=C(\C)c1ccc(Oc2ccccc2)cc1 | -0.46
c1ccc2[nH]c(-c3ccc(-c4nc5ccccc5o4)cc3)nc2c1 | 0.34
COc1ccc(NS(=O)(=O)c2ccc(NS(=O)(=O)c3ccc(C)cc3)cc2)nn1 | -0.33
O=C(c1ccccc1)c1sc(Nc2ccccc2)nc1-c1ccccc1 | -1.2
O=c1[nH]nc(Cc2ccccc2)c2ccccc12 | 4*
O=c1c2c(n3nnnc3n1Cc1ccccc1)-c1ccccc1CC21CCCCC1 | 3.2*
